The campaign covered roughly 340,000 compounds. About 2,100 (0.62%) were called active.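 The calls were made as follows: active = first-screen hits whose inhibition reached a set limit at any dose in the follow-up dose series; inconclusive = inhibition above the set first-screen limit but never retested; inactive = the rest.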 The list is a sample of the results. Results with a measured potency or affinity are listed apart.
Each compound was assayed against Rac GTPase-activating protein 1 (Homo sapiens) (UniProt Q9H0H5) (assay: MgcRacGAP GTPase-activating activity inhibitors, confirmation, biochemical, ADP Hunter fluorescence, primary and confirmatory (AID 624330;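 also: fluorescence reports GDP produced by GAP-driven GTP hydrolysis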)). Conditions: MgcRacGAP-stimulated Rac1 GTP hydrolysis, at 30 µM, stronger effect = higher value, GST-tagged Rac1 F28L mutant substrate.
Rac GTPase-activating protein 1 (Homo sapiens), sequence (Q9H0H5 whole entry, looked up): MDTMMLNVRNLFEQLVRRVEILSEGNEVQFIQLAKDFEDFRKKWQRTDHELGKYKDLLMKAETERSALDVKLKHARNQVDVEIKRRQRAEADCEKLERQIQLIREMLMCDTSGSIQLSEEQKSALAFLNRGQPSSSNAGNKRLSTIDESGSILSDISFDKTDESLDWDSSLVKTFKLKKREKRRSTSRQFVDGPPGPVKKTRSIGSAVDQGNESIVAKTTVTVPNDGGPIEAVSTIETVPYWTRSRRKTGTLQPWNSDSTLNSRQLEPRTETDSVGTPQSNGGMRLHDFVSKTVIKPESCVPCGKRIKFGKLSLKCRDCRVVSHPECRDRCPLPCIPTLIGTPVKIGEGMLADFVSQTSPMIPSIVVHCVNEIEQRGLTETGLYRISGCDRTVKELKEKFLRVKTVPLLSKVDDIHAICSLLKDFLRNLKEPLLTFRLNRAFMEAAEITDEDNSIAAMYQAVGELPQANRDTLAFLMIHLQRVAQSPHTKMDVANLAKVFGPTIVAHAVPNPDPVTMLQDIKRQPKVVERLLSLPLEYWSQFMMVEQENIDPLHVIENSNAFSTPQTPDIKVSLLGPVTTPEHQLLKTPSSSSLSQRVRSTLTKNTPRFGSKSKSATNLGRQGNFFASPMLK

inhibition, inactive:
COc1ccc(N=Cc2cc(Cl)ccc2O)cc1Cl 15.8%, Oc1ccc(Cl)cc1C=Nc1ccc(Br)cc1 7.16%, c1ccc(C2=Nn3c(nnc3-c3ccco3)SC2)cc1 18%, Fc1ccc(C2=Nn3c(nnc3-c3ccco3)SC2)cc1 1.81%, CN(CC(=O)NCc1ccncc1)S(=O)(=O)c1cc(Cl)ccc1Cl 1.23%, COc1ccc(NC(=O)c2c[nH]c(=O)n(-c3ccc(C)c(C)c3)c2=O)cc1OC -10.4%, CC1=NN(c2ccccc2)C(=O)C1(C)C 12.1%, CC1=NN(c2ccccc2)C(=O)C1c1ccccc1 (centres undefined) 26.3%, COc1ccc(CNC(=O)CSc2nnc3c(n2)[nH]c2ccccc23)cc1 3.19%, CSc1ncnc2c1ncn2CCCNCCCc1ccccc1 17.5%, CSc1ncnc2c1ncn2CCCNCc1ccccc1 17.1%, COc1ncnc2c1ncn2CCCNCc1ccccc1 20.3%, Cc1ccc(NCCCn2cnc3c(OCc4ccccc4)ncnc32)cc1C 26.1%, CCOCCCNC(=O)c1cc(Cl)c(NC(=O)C2=C(C)OCCS2)cc1OC 9.37%, OCC[C@H]1C[C@@H](O)[C@H](O)[C@]2(CCc3ccccc3CO2)O1 -0.41%, CCN1CCN(c2cc(N3CCN(C(=O)c4ccco4)CC3)c3c4c(onc24)-c2ccccc2C3=O)CC1 25.5%, CN1CCN(c2cc(N3CCN(C(=O)c4ccco4)CC3)c3c4c(onc24)-c2ccccc2C3=O)CC1 14.2%, Cc1nc(NC(=O)CCCC(=O)Nc2nc(C)c(C)s2)sc1C 3.32%, CCc1cc(=O)oc2c(C)c(OC(C)C(=O)NCC3CCC(C(=O)O)CC3)ccc12 (centres undefined) 0.46%, CCN(C(=O)Cn1cc(C(=O)C(=O)N2CCOCC2)c2ccccc21)c1ccccc1 7.38%, C=C(CC)C(=O)c1ccc(OCC(=O)O)c(Cl)c1Cl 4.69%, O=C(O)COc1ccc2nsnc2c1Cl 6.84%, CN1CCN(C(=O)CN(CCc2ccccc2)S(C)(=O)=O)CC1 1%, CS(=O)(=O)Nc1cccc(C2=NN(C(=O)c3cccc([N+](=O)[O-])c3)C(c3cccs3)C2)c1 (centres undefined) 7.25%, CC1(C)CC(CC(=O)Nc2ccccn2)C(=O)O1 (centres undefined) 3.54%, Cc1ccc(Oc2ncccc2/C=N/O)cc1 5.93%, Cc1cc(Cl)ccc1OC(C)C(=O)OCC(=O)Nc1ccc2[nH]c(=O)[nH]c2c1 (centres undefined) 1.09%, CN(C)/C=C1\NC(=S)N(c2ccc(Cl)cc2)C1=O 17.9%, COc1ccc(N2C(=O)/C(=C/c3cccs3)NC2=S)cc1 9.24%, COc1ccc(N2C(=O)/C(=C/c3cccnc3)NC2=S)cc1 3.24%, CCN1C(=O)/C(=C\N(C)C)NC1=S 12%, Cc1cccc(C)c1NC(=O)C1CCN(S(C)(=O)=O)CC1 -16.2%, O=C(O)c1cc(O)c2c(c1)C(=O)c1cccc(O)c1C2=O 28.8%, O=C1C=C(O)c2cccc(O)c2C1=O 0.71%, CNC(=O)c1sc(=S)n(-c2ccc(OC)cc2)c1N 3.75%, Cc1cccc(-c2ncc(S(=O)(=O)C(C)(C)C)c(N)n2)c1 -7.62%, CC(=O)Nc1ccc(N(C(=O)CNC(=O)c2ccco2)C(C(=O)NCc2ccco2)c2ccccc2F)cc1 (centres undefined) 4.97%, Cc1cccc(C(=O)NC(C)c2ccc(-n3ccnc3)cc2)c1C (centres undefined) 5%, COc1ccc([N+](=O)[O-])cc1NC(=O)C(C)NNC(=O)c1cccc([N+](=O)[O-])c1 (centres undefined) 4.39%, CN(C)C=Nc1ccc2nn(-c3ccccc3)nc2c1 6.6%, CN(C)C=Nc1ccc(Cl)c(Cl)c1 2.39%, Cc1c(C(c2cc(O)ccc2O)c2c(C)n(C)n(-c3ccccc3)c2=O)c(=O)n(-c2ccccc2)n1C -9.5%, CCCN(C(=O)c1cccs1)c1c(N)n(Cc2ccccc2)c(=O)[nH]c1=O 4.88%, CSc1ncccc1C(=O)Nc1cc(C)ccn1 11.2%, COc1ccc(CC(=O)NCC2CCCN(Cc3ccc(F)c(OC)c3)C2)cc1 (centres undefined) -1.16%, CC1=C(C(=O)N2CCOCC2)CC(CC(=O)NC2CCCC2)C(=O)N1Cc1ccc(F)cc1 (centres undefined) 14.4%, COc1cccc(NC(=O)NNC(=O)COc2ccc3ccccc3c2)c1 2.17%, COc1ccc2cc(OCC(=O)NNC(=O)Nc3ccc(OC)c(OC)c3)ccc2c1 17.7%, COc1ccc(NC(=O)NNC(=O)COc2ccc3cc(Br)ccc3c2)cc1 9.2%, COc1ccc(NC(=O)NNC(=O)COc2ccc3ccccc3c2)cc1 5.22%, COc1ccc(C(=O)N2CCNC(=O)C2CC(=O)Nc2cccc(Cl)c2Cl)cc1 (centres undefined) -0.3%, O=Cc1cn(-c2ccccc2)nc1-c1cccc([N+](=O)[O-])c1 6.3%, COc1ccc(C2NN=C(c3ccc(C)cc3)S2)cc1 (centres undefined) 7.81%, COc1ccc(C2NN=C(c3ccc(C)cc3)S2)cc1OC (centres undefined) -0.47%, COc1ccc(NC(=O)CC2C(=O)NCCN2C(=O)c2ccccc2)cc1 (centres undefined) 6.95%, Nc1nc(-c2ccccc2)cn1/N=C/c1ccccc1 3.51%, CC(=O)N(C(C)=O)c1nc(-c2ccccc2)cn1/N=C/c1ccccc1 7.71%, Cc1ccc(S(=O)(=O)CCC(=O)Nc2nc(-c3cccnc3)cs2)cc1 -10.2%, CCCc1nn2c(=O)cc(CSCC(=O)Nc3ccc(OC)cc3)nc2s1 1.76%, Cc1nnc(N2C(=O)C(O)=C(C(=O)c3ccco3)C2c2cccc3ccccc23)s1 (centres undefined) 7.61%, CC(C)(O[C@@H]1O[C@H](CO)[C@@H](O)[C@H](O)[C@H]1O)[C@H]1Cc2cc3ccc(=O)oc3cc2O1 3.49%, O=C(CNS(=O)(=O)c1ccc([N+](=O)[O-])cc1)N/N=C\c1ccc(O)cc1 20.8%, O=C(N/N=C/c1ccc(OCc2ccccc2)cc1)c1cc[n+](Cc2ccccc2)cc1 13.8%, O=C(N/N=C/c1ccc(Br)cc1)c1cc[n+](Cc2ccccc2)cc1 4.25%, O=C(CNC(=O)c1ccccc1Br)N/N=C/c1cccnc1 7.98%, CC(=O)Nc1ccc(/C=N\NC(=O)CNS(=O)(=O)c2ccc([N+](=O)[O-])cc2)cc1 9.49%, CC(=O)Nc1ccc(/C=N/NC(=O)CNS(=O)(=O)c2ccccc2)cc1 9.41%, O=C(CNC(=O)c1ccccc1Br)N/N=C/c1ccccc1O 5.07%, O=C(CNS(=O)(=O)c1ccccc1)N/N=C\c1ccc(Cl)cc1 7.25%, COc1cc(C2N(c3cc(C)on3)C(=O)C3CCCN32)cc(OC)c1OC (centres undefined) 4.47%, CCOC(=O)C(=O)/C(=C\N(C)C)c1onc(-c2c(F)cccc2Cl)c1C(=O)OC 4.69%, CSc1nc(C)cc(OCC#N)n1 5.78%, Cc1cccc(NC(=S)N2CCN(S(=O)(=O)c3ccc(F)cc3)CC2)c1 8.03%, CCCCCCN1C[C@@H](n2cc(COC(=O)c3ccccc3)nn2)[C@H](O)C[C@@H]1c1ccc(Cl)cc1 8.49%, Nc1ccc(-c2cn3cccnc3n2)cc1 -4.77%, COc1cccc(N2CCN(C(=O)CCc3nnc4ccc(N5CCCC5)nn34)CC2)c1 18%, O=C(COc1ccc(Cl)cc1)Nc1cc(S(=O)(=O)N2CCCCC2)ccc1N1CCCCC1 -10.3%, C=CCNC(=O)c1snnc1-c1ccccc1 5.75%, O=C(C[n+]1ccccc1)N/N=C/c1ccc(C(=O)O)cc1 2.14%, O=C(Cn1cnc([N+](=O)[O-])n1)N/N=C/c1ccccc1O 4.85%, CCN(CC)c1ccc(/C=N/NC(=O)Cc2cccs2)cc1 18.5%, COc1ccc(/C=N/NC(=O)Cc2cccs2)cc1 3.05%, O=C(C[n+]1ccccc1)N/N=C/c1ccc(Br)cc1 -2.09%, O=C(Cn1cnc([N+](=O)[O-])n1)N/N=C/c1cc(Cl)ccc1O 11.2%, CCOc1ccc(NC(=O)COc2cccc3cccnc23)cc1S(=O)(=O)N1CCCC1 5.24%, CC(C)c1[nH]nc2c1C(c1cccs1)C(C#N)=C(N)O2 (centres undefined) 8.28%, CC(C)(C)S(=O)(=O)c1cnc2c(S(=O)(=O)c3ccccc3)cnn2c1N -3.04%, N#CCC(=O)Nc1ccc(C(=O)OCC(=O)N=c2sccn2Cc2ccccc2Cl)cc1 5.66%, CCOC(=O)c1c[nH]c(=O)c(Br)c1O 4.86%, COc1ccc(NS(=O)(=O)c2cc(NC(=O)c3ccco3)ccc2N2CCCC2)cc1 -4.14%, O=C(COC(=O)COc1ccccc1)Nc1ncc([N+](=O)[O-])s1 11.1%, COc1ccc(C(=O)OCC(=O)Nc2ncc([N+](=O)[O-])s2)cc1OC 21.6%, C/C(=N\OC(=O)Nc1ccc(Cl)cc1)c1ccc(F)c(F)c1 6.77%, CCOC(=O)N1CCN(C(=O)Cc2cccs2)CC1 9.5%
